Assay outcomes from PubChem BioAssay.
Sampled rows, rich in hits. Any-hit rate of the full collection: about 3.6%.
PLK1 PBD block – inhibitors of human PLK1 polo-box domain binding | P53350 | Plk1 PBD binding of FITC phosphopeptide, fluorescence polarization | Potency, µM, for the others: max response, negative = inhibition, hits mostly inhibitors | 360,000 compounds, 2.8% hits; further: potency means the concentration at half of the fitted maximal effect; series mostly up to about 57 µM; on the % scale 0 is the no-effect control and ±100 the full control effect; nearly all actives have a fitted effect of over 65% in size
Rango complex inh – Rango-importin beta binding inhibition | Q14974 | Rango CFP/YFP FRET sensor + importin beta, 45 min | Potency, µM (series often up to 92.2 µM), without a hit: top-dose inhibition of complex formation | 340,000 compounds, 0.031% hits | AID 540263; calls by dose curve;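 further: potency means the concentration at half of the fitted maximal effect; 0% = DMSO wells and 100% = buffer wells lacking importin beta; nearly all actives have a fitted effect of over 15% in size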
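FRET biosensor (snurportin 1 IBB flanked by EYFP and cerulean), 50 nM, with compound 5 min, then 0.125 microM importin beta in PBS, 1 mM DTT, 0.02% Tween-20, 0.1% BSA. CFP/YFP ratio read after 45 min at room temperature; pre-read flags interference.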
Rango release inh – inhibition of RanGTP-driven Rango-importin beta dissociation; O95149+P62826; Biochemical FRET Rango-importin beta, RanGTP-induced dissociation; Potency, µM (doses to about 46.1 µM), inactives show at the highest dose activity change, negative = inhibition; 340,000 compounds, 0.071% hits; AID 540253; calls by dose curve; further: potency means the concentration at half of the fitted maximal effect; % of control where 0% means no effect; nearly all actives have a fitted effect of over 45% in size
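Two FRET readings bracket the reaction: one 5 min after compound meets Rango–importin beta, another 45 min after RanGTP-RCC1 (0.6 uM Ran, 0.2 uM RCC1, 2 mM GTP) is added. Only the second defines inhibition.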
KAT2A inh – blocks human GCN5L2 histone acetyltransferase. Q92830. GCN5L2 HAT assay, ThioGlo1 CoA-SH fluorescence. Potency, µM (titrated, usually from 58.9 µM), inactives show at the top dose activity change, negative = inhibition, actives largely listed as inhibitors. 390,000 compounds, 0.21% hits. AID 504327; further: potency means the concentration at half of the fitted maximal effect; on the % scale 0 is the no-effect control and ±100 the full control effect
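Free CoA generated was detected with ThioGlo1 (50uM) fluorescence at Ex340nm/Em540nm, read immediately and after 20 min at room temperature. Enzyme, 20 nM in HEPES pH 7.5 buffer, saw compounds 15 min before adding 75uM H3(1-25) peptide and 70uM acetyl-CoA.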
VDR inhibitor – blocks the human vitamin D receptor | VDR-SRC2-3 peptide fluorescence polarization, 2 h | Potency, µM, inactives show max response, negative = inhibition, most hits filed as inhibitors | 400,000 compounds, 0.93% hits | AID 504847; further: potency means the concentration at half of the fitted maximal effect; on the % scale 0 is the no-effect control and ±100 the full control effect
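Signal is fluorescence polarization, reporting how far test compounds block the interaction of VDR with the SRC2-3 coregulator peptide after a 2 h room-temperature incubation.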
PI5P4K alpha inh – PI5P4K alpha (human) kinase inhibition; P48426; PI5P4Kalpha enzyme, ADP-Glo luminescence, 60 min; hits give low values; max response, %; 330,000 compounds, 1.2% hits; AID 652105; active means max response of -50% or lower; inconclusive means between -30% and -50%; inactive means -30% or higher; further: value at the top dose of about 77 µM; on the % scale 0 is the no-effect control and ±100 the full control effect
Target sequence (P48426 whole entry, looked up): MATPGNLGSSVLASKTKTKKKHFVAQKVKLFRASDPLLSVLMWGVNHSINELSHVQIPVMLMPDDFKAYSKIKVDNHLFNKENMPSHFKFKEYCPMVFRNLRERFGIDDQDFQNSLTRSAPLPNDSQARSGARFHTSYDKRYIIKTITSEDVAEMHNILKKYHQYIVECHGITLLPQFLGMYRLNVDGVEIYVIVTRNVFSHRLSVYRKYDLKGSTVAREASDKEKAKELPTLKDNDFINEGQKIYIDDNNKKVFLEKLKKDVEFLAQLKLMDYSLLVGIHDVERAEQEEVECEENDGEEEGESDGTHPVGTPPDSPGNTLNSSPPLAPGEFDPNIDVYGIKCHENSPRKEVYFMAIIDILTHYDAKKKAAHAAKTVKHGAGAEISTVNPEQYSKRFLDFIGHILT
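Single end-point luminescence (ADP-Glo) quantified ADP from PI5P4Kalpha turnover; ATP 5 microM final, 1 h at RT, 0.1% CHAPS and 0.28 mM EGTA in HEPES pH 7.4.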
* hit, by the source's call; [ ] = dose if it differs, or a comment. Unless noted, the call rests on the fitted dose curve; in most records, active means well fitted curve in the direction sought with a large enough effect; inconclusive means small, poorly fitted or top-dose-only effect, or another doubt; inactive means no such curve, though single readings can be large; an effect the other way counts as inactive or inconclusive.

For O=C(CCn1c2c(c3ccccc31)CCCC2)NNC(=O)c1ccc([N+](=O)[O-])cc1 the results were PLK1 PBD block -1%, Rango complex inh -2%, Rango release inh 3%, KAT2A inh -12%, VDR inhibitor -5% and PI5P4K alpha inh 1.
`COCCCNC(=O)C1Cc2cc(S(=O)(=O)N3CCCC3)ccc2N1C(C)=O` (stereo not drawn) gave PLK1 PBD block 21µM*, Rango complex inh -2%, Rango release inh -12%, KAT2A inh 3%, VDR inhibitor inconclusive and PI5P4K alpha inh -20.
Cc1ccc(N=Nc2c(O)ccc3n[nH]nc23)cc1 was read as PLK1 PBD block 0%, Rango complex inh -3%, Rango release inh 2%, KAT2A inh -20%, VDR inhibitor -8% and PI5P4K alpha inh -60*.
Cc1ccc(N2CCN(C(=S)c3ccc(-c4ccccc4[N+](=O)[O-])o3)CC2)cc1 was read as PLK1 PBD block 9.5µM*, Rango complex inh 1%, Rango release inh 16%, KAT2A inh -12%, VDR inhibitor inconclusive and PI5P4K alpha inh -3.
COC(=O)[C@@]1(Cc2ccc(OC)cc2)[C@H]2c3cc(C(=O)N(C)C)n(C[C@H](O)CO)c3C[C@H]2CN1C(=O)c1ccccc1 was read as PLK1 PBD block -14%, Rango complex inh 2%, Rango release inh 1%, KAT2A inh -6%, VDR inhibitor 5% and PI5P4K alpha inh -1.
`COc1ccc(CNc2nc(-c3ccco3)nn2C(=O)CC(C)C)cc1` gave KAT2A inh -17% and VDR inhibitor -1%.
`O=C(O)C(O)c1ccco1` (stereo not drawn) gave PLK1 PBD block 27µM*, Rango complex inh 0%, Rango release inh -2%, KAT2A inh -15%, VDR inhibitor -14% and PI5P4K alpha inh -60*.
O=C(CSc1n[nH]c(=O)[nH]c1=O)N/N=C/C=C/c1ccccc1 was read as PLK1 PBD block -2%, Rango complex inh 0%, Rango release inh 0%, KAT2A inh -4%, VDR inhibitor -6% and PI5P4K alpha inh -12.
Screening Nc1nnc(CC(=O)N/N=C/c2ccc(-c3ccccc3)o2)s1 returned PLK1 PBD block -7%, Rango complex inh -3%, Rango release inh -3%, KAT2A inh 34%, VDR inhibitor -4% and PI5P4K alpha inh -4.
`COc1ccccc1CNC(=O)CC(c1ccc(C)cc1)N1Cc2ccccc2C1=O` (stereo not drawn) gave KAT2A inh -3% and VDR inhibitor 3%.
Screening CCOC(=O)CSC1=C(C#N)C(=O)NC2(CCCCC2)S1 returned PLK1 PBD block inconclusive, Rango complex inh -4%, Rango release inh -7%, KAT2A inh inconclusive, VDR inhibitor 79µM* and PI5P4K alpha inh -52*.
`CCc1sc(/C=C(/C#N)C(N)=S)cc1[N+](=O)[O-]` gave PLK1 PBD block 5.3µM*, Rango complex inh -5%, Rango release inh 32%, KAT2A inh inconclusive, VDR inhibitor inconclusive and PI5P4K alpha inh -83*.
O=C(CSc1nnc(-c2ccccc2)o1)Nc1ccccc1F was read as PLK1 PBD block 21µM*, Rango complex inh 4%, Rango release inh 2%, KAT2A inh inconclusive, VDR inhibitor inconclusive and PI5P4K alpha inh 0.
Screening COc1cccc(NC(=O)Cn2c(=O)n(CC(=O)NCCc3ccccc3)c(=O)c3sccc32)c1 returned KAT2A inh -4% and VDR inhibitor -6%.
CCc1nnc(NC(=O)c2cc(=O)c3cc(C)ccc3o2)s1 was read as KAT2A inh -1% and VDR inhibitor 20%.
Screening CCN(CC)C(=O)CSc1nc(C)cc(-c2cccs2)c1C#N returned PLK1 PBD block 21µM*, Rango complex inh 1%, Rango release inh 9%, KAT2A inh -14% and VDR inhibitor 2%.
`Cc1ccc(-c2ccc(/C=N/N=C3/NC(=O)C(CC(=O)O)S3)o2)c([N+](=O)[O-])c1` (stereo not drawn) gave PLK1 PBD block -16%, Rango complex inh -3%, Rango release inh -12%, KAT2A inh -13%, VDR inhibitor inconclusive and PI5P4K alpha inh inconclusive.
Screening Cc1ccc(-n2ncc(-c3n[nH]c(=S)o3)c2N)cc1C returned PLK1 PBD block -20% and PI5P4K alpha inh -76*.
Screening Cc1ccc(Nc2n[nH]c(=S)s2)cc1C returned PLK1 PBD block inconclusive and PI5P4K alpha inh -74*.
`CCNc1ncc2nc(-c3cccs3)c(=O)n(CCC#N)c2n1` gave KAT2A inh 7.1µM* and VDR inhibitor -6%.
`Cc1ccc2nc(Cl)c(C3CC(c4cccs4)=NN3C(=O)CCCC(=O)O)cc2c1` (stereo not drawn) gave PLK1 PBD block -14%, Rango complex inh -5%, Rango release inh -8%, KAT2A inh -10%, VDR inhibitor 4% and PI5P4K alpha inh -3.
For COc1ccc2c(c1)OC/C(=C\c1ccc(OC)c(O)c1)C2=O the results were KAT2A inh -28% and VDR inhibitor 20µM*.
`COc1ccc(NC(=O)CSc2nnc(C3CC3)n2N)cc1` gave PLK1 PBD block 0%, Rango complex inh -1%, Rango release inh -6%, KAT2A inh -10% and VDR inhibitor 18%.
For COc1ccc(C(=O)COC(=O)c2cnc(C)cn2)c(OC)c1 the results were PLK1 PBD block -2%, Rango complex inh 3%, Rango release inh 6%, KAT2A inh -4%, VDR inhibitor -2% and PI5P4K alpha inh -56*.
Cc1ccc(C(=O)N/C(=C\c2cn(S(=O)(=O)N(C)C)c3ccccc23)C(=O)NCCCn2ccnc2)cc1 was read as PLK1 PBD block 30µM*, Rango complex inh -5%, Rango release inh -4%, KAT2A inh -8%, VDR inhibitor -19% and PI5P4K alpha inh 18.
`CCCCCCCCOc1ccccc1C(=O)Nc1ccc(C(=O)OCC[N+](C)(CC)CC)cc1` gave KAT2A inh 8% and VDR inhibitor inconclusive.
Screening O=c1c2cccnc2n(-c2ccccc2)n1Cc1ccc(Cl)cc1 returned PLK1 PBD block 27µM*, Rango complex inh 0%, Rango release inh -19%, KAT2A inh 1%, VDR inhibitor -5% and PI5P4K alpha inh 5.
